# About 13,000 (27%) of roughly 48,000 compounds showed an effect of 50% or more. Some of the results follow.
# Tested on: Wolbachia pipientis
# Assay: Anti-Wolbachia Cell-Based Screen
# Assay type: functional
# Parameters: scale not given: in the data most compounds retested in dose-response had high values
# Settings: 5 µM
row,Compound,Percent Effect [%]
1,Fc1ccc(OCCCN2CCOC(Cn3cncn3)C2)cc1 (stereo unspecified),3.822
2,Cc1ocnc1C(=O)N1CCN(Cc2ccccc2)[C@@H]2CS(=O)(=O)C[C@@H]21,-1.53
3,Cc1ccccc1C(=O)NCCC(=O)NS(=O)(=O)c1cccnc1,-14.99
4,COc1cccc2c1OCC(CNC(=O)CSc1nc(N)n[nH]1)C2 (stereo unspecified),-2.891
5,CC(C)CCC(=O)N1CCC(c2nnc(CN(C)CCO)n2C)CC1,-15.68
6,COc1c(CNC2(c3ccc(Cl)cc3)CCC2)c(C)nn1C,-12.89
7,CCOc1ccnc(N2CCCN(c3nc(C4CC4)ns3)CC2)n1,-0.1352
8,COC(=O)c1ccc(CNC(=O)Nc2ccc(=O)n(C)c2)cc1,12.29
9,O=C(c1cnn2c1OCCC2)N1CCN(C(=O)C2CCCO2)CC1 (stereo unspecified),101.5
10,O=C(NCc1cc[nH]n1)NCC(O)c1ccc(F)cc1F (stereo unspecified),2.33
11,O=C(C1CC1)N1CCc2nc(C3CCN(C(=O)C4CC4)C3)nc(O)c2C1 (stereo unspecified),98.35
12,Cn1cccc1C(=O)N1CC[C@H]2[C@H]1CCN2CC1CC1.O=C(O)C(F)(F)F,2.648
13,Cc1n[nH]c(C)c1S(=O)(=O)N1CCC(Oc2cnccn2)CC1,120.8
14,COCCCN1CC2(CCCCN2C(C)=O)CC1=O (stereo unspecified),3.783
15,NC(=O)CC1CCN(C(=O)c2csc(-c3ccccc3F)n2)CC1,-1.67
16,CC1(COc2ccccc2)NCCc2[nH]cnc21 (stereo unspecified),7.349
17,Cn1[nH]c(C2CCC2)c(-c2ccc3c(c2)OCO3)c1=N,9.847
18,CCC1CN(C(=O)COc2ccc(C(=O)NC3CC3)cc2)CCO1 (stereo unspecified),-23.61
19,CCOc1ccccc1CC(=O)N1C[C@@H](C(=O)O)[C@H](C2CC2)C1,111.1
20,CN(C)c1cc(C2CCCN2C(=O)c2noc3c2CCCC3)ccn1 (stereo unspecified),74.42
21,Cc1ccsc1CN1C[C@@H]2COC[C@]2(CNC(=O)c2ccco2)C1.O=C(O)C(F)(F)F,-18.71
22,CN(C)CCN(C)C(=O)Cn1cccc2cc(-c3ccc(F)cc3)nc1-2,149.6
23,CC(NC(=O)NCc1ccccc1Cl)c1ccccn1 (stereo unspecified),111.7
24,O=C(NCc1ccccc1)N1CCC2(CC(=O)N(c3ccccc3)C2)C1 (stereo unspecified),115.5
25,COc1ccccc1C1CNC(=O)c2nc(-c3nccn3C)[nH]c2C1 (stereo unspecified),6.875
26,CN(Cc1cccnc1)CC1CN(C(=O)C2CC2)Cc2nccn2C1.O=C(O)C(F)(F)F.O=C(O)C(F)(F)F (stereo unspecified),-3.173

row,Compound,Percent Effect [%]
1,O[C@@H]1C[C@@H](c2nc(-c3ccccc3)no2)N(CC2CCCCC2)C1,-2.196
2,Cc1cc(CN(C)C(=O)Nc2cnc3c(c2)c(C)nn3C)no1,2.843
3,Cc1ccccc1C(=O)N1CCCn2nnc(Cn3cccn3)c2C1,-4.319
4,COCC1CN(C(=O)CS(C)(=O)=O)Cc2ncn(CC3CC3)c21 (stereo unspecified),98.19
5,O=C(CCS(=O)(=O)c1ccccc1)NCCCn1cccn1,91.43
6,COC(=O)[C@@H](NC(=O)c1coc(COc2cccc(F)c2F)n1)C(C)C,-36.4
7,Cn1cc(CN2CC[C@@H]3[C@@H](CCC(=O)N3CCC3=CCCCC3)C2)cn1,-6.139
8,CC(=O)N1CCN(C[C@H]2CC[C@@H](Cc3ccc4c(c3)OCO4)O2)CC1,6.248
9,CCN1CCN(C[C@@H]2CN(c3ncc(Cl)cc3Cl)C[C@@H]2CO)CC1,-5.198
10,O=C(O)c1cc2c(c(S(=O)(=O)N(CCCO)c3ccccc3)c1)CCC2,-6.874
11,COc1cccc(-c2nc3c([nH]2)CCNC3)c1F,-6.974
12,CN1CC(=O)N(c2ccccc2)Cc2c(NC3CC3)ncnc21,112.7
13,CNc1cc2c(nn1)CCN(C(=O)C1CCCc3ccccc31)C2 (stereo unspecified),-4.064
14,CC(C)(O)CCc1ccc(C(=O)NCC2CCCOC2)cc1 (stereo unspecified),-16.45
15,CCN(C)C(=O)c1cccc(C(=O)N(C)Cc2cccc(O)c2)c1,101.4
16,c1nc(N2CCCCC2Cn2cncn2)c2ccsc2n1 (stereo unspecified),0.5498
17,Cc1nc(C)n(CC2CN(Cc3cc(C#N)ccc3F)CCO2)n1 (stereo unspecified),105.5
18,COc1ncccc1CNC(=O)C1CC(=O)N(C)C1 (stereo unspecified),-5.362
19,CCN(C)Cc1nc(-c2ccccc2NS(C)(=O)=O)oc1C,17.24
20,Cl.Cl.c1ccc(NCc2cn3c(n2)CNCC3)nc1,6.135
21,c1cnc(NCc2n[nH]c3c2CCN(Cc2cccnc2)C3)nc1,-6.284
22,CC(C)CCC(C)NC(=O)Nc1ccccn1 (stereo unspecified),3.296
23,Cc1ncc(CN(C)C)c(C2CCCN2c2ncccn2)n1 (stereo unspecified),117.1
24,CCN1CCN(C(=O)c2cc(F)cc3nc(C)c(C)nc23)CC1,-0.6809
25,Cc1[nH]ccc1C(=O)NC1CCC(N2C(=O)CCC2=O)CC1 (stereo unspecified),-10.09

# — ChEMBL document CHEMBL3988442, “University of Dundee, Small-Polar-MMV Screening Library” (2021)
